The results in this text go back to the supplement of paper PMC10981050.

SMILES strings stand for the structures. Values joined by “and” are separate entries in the source; they are usually repeats but may differ in a detail not shown here. Equal entries are not always repeated.

For one assay, the system named is K562. As to the kind of experiment: cell viability relative to vehicle control; higher = less cytotoxic. As to conditions: 10 µM; SRSF2 genotype: SRSF2 P95H/wt. The essentials: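 Each screen used CRISPR-edited mutant and wild-type clones from four leukaemia lines. Compounds were acoustically dispensed at a single 10 µM dose, and CellTiter-Glo luminescence was read after 48 h with the supernatant first removed. Viability was analysed in Genedata Screener and given as percent of the on-plate vehicle control.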
What is called cell viability is a read-out of living cells in per cent, often relative to untreated cells. For the compound `Nc1ccc(Oc2ccc(-c3ccc(Oc4ccc(N)cc4)cc3)cc2)cc1` [4,4prime-Bis(4-aminophenoxy)biphenyl], the cell viability is 103% and 98.3%. With `CCCCCOC(=O)Nc1nc(=O)n([C@@H]2O[C@H](C)[C@@H](O)[C@H]2O)cc1F` [Capecitabine (Xeloda)], the cell viability was 102% and 99.8%. For `C=CC(=O)Nc1cc(Nc2nccc(-n3cc(CN(C)C)c(-c4ccccc4)n3)n2)c(OC)cc1N1CCOCC1`, the cell viability is 85.6% and 94.6%.

Still in this assay, the particulars now being: 10 µM; SRSF2 genotype: SRSF2 wt/wt.
Turning to `COc1ccc2cc(C(=O)O)ccc2c1` [6-Methoxy-2-naphthoic acid], the cell viability amounted to 94.2%. Same read-out and setting: as for `OC[C@H]1O[C@H](OCC2O[C@@H](O)[C@H](O)[C@@H](O)[C@@H]2O)[C@H](O)[C@@H](O)[C@H]1O` (stereo partly drawn) [Melibiose], the figure is 106%; as for `CNC(=O)c1ccc(-c2cnc3ncc(Cc4ccc5ncccc5c4)n3n2)cc1F`, 102%; as for `Nc1cc(C(Cl)=C(Cl)Cl)c(S(N)(=O)=O)cc1S(N)(=O)=O` [Clorsulon], 99.7%. Still for that read-out and setting: as for `C[C@H](CCC(=O)O)[C@H]1CC[C@H]2[C@@H]3C[C@H](O)[C@@H]4C[C@H](O)CC[C@]4(C)[C@H]3CC[C@]12C` [Hyodeoxycholic acid (HDCA)], the figure is 88.6%; as for `COc1ccc(C[C@@H]2c3cc(Oc4cc(C[C@@H]5c6cc(OC)c(OC)cc6CCN5C)ccc4O)c(OC)cc3CCN2C)cc1` [Neferine], 99%; as for `CN1CC(O)c2cc(N=NC(N)=O)c(O)cc21` (stereo not drawn) [Carbazochrome], 89.4%.

On to `COc1ccccc1N1CCN(CCN(C(=O)C2CCCCC2)c2ccccn2)CC1`, for which the cell viability came to 77.3%. On the same count and under the same terms, under `CCCCCCCCCC[C@H](C(=O)O)[C@]1(C(=O)O)CCC(=O)O1` [Spiculisporic Acid] stands 103%; under `COc1ncnc(NS(=O)(=O)c2ccc(N)cc2)c1OC` [Sulfadoxine (Sulphadoxine)], 98.1%. Still for that read-out and setting: under `OCCc1ccc(O)c(O)c1` [Hydroxytyrosol] stands 98.2%.

In the case of `CNc1ccc([N+](=O)[O-])c(Nc2ccc3[nH]ncc3c2)n1`, the cell viability worked out at 58.6%. Regarding `Cc1cc2c(F)c(Oc3ncnn4cc(OC[C@@H](C)O)c(C)c34)ccc2[nH]1`, the cell viability is 99.5%.

Take `Cc1nc(-c2ccc(OCC(C)C)c(C#N)c2)sc1C(=O)O` [Febuxostat (Uloric)]: the cell viability worked out at 100%.

Regarding `COc1ccc(C(=O)CC(=O)c2ccc(C(C)(C)C)cc2)cc1` [Avobenzone (Parsol 1789)], the cell viability was found to be 91.8%. Consider `Nc1ccc(Cl)cc1C(=O)C(F)(F)F` [4-Chloro-2-(trifluoroacetyl)aniline hydrochl], for which the cell viability worked out at 112%. As for `NC(=O)OCC(COC(N)=O)c1ccccc1` [Felbamate], the cell viability worked out at 94.4%. For `O=C1CCC(N2C(=O)c3ccccc3C2=O)C(=O)N1` (stereo not drawn) [Thalidomide], the cell viability was 84.5%. For the compound `C[C@@]1(CO)C[C@@H](O)C[C@@]2(C)[C@@H]3CC[C@](C)([C@@H](O)CO)C=C3CC[C@H]12` [Kirenol], the cell viability is 97.7%. The same measure, in the same setting: under `CCC[C@H](NC(=O)/C(C#N)=C/c1cccc(Br)n1)c1ccccc1` [Degrasyn (WP1130)] stands 9.59%; under `O=C(Nc1ccccc1)N1CCN(c2nc(-c3ccccc3)ns2)CC1`, 91.6%; under `CCCCCCCCCC=O` [Decyl aldehyde], 106%.

On to `CC1(C)CCC2(C(=O)O)CCC3=C(C(CCl)CC4C3(C)CCC3C4(C)CC(O)C(O)C3(C)C(=O)O)C2C1` (stereo not drawn) [Senegenin], for which the cell viability was 104%. In the case of `CS(=O)(=O)Nc1cc2occ(NC=O)c(=O)c2cc1Oc1ccccc1` [Iguratimod], the cell viability is 110%. Same read-out and setting: under `OC[C@H]1O[C@@H](Oc2cc(O)cc(/C=C/c3ccc(O[C@@H]4O[C@H](CO)[C@@H](O)[C@H](O)[C@H]4O)cc3O)c2)[C@H](O)[C@@H](O)[C@@H]1O` [Mulberroside A] stands 98.2%; under `Cc1ccc(Sc2ccccc2N2CCNCC2)c(C)c1`, 2.31%.

Take `Cc1cc(C(O)=C2C(=O)C(=O)N(CCCN3CCOCC3)C2c2ccncc2)ccc1OCc1ccccc1` (stereo not drawn): the cell viability stood at 102%. On the same count and under the same terms, under `CCCCCCNC(=O)n1cc(F)c(=O)[nH]c1=O` [Carmofur] stands 82%; under `COC(=O)C1=CO[C@@H](O[C@@H]2O[C@H](CO)[C@@H](O)[C@H](O)[C@H]2O)[C@@H]2[C@H](C)O[C@@H](O)C[C@H]12` [Morroniside], 93%; under `Cn1cc(C2=C(c3cccc(N)c3)C(=O)NC2=O)c2ccccc21`, 58.5%. The same measure, in the same setting: as for `COCC[n+]1c2c(n(Cc3cnccn3)c1C)C(=O)c1ccccc1C2=O` [YM155 (Sepantronium Bromide)], the figure is 0.47%. Same read-out and setting: under `CCOCc1nc2c(N)nc3ccccc3c2n1CC(C)(C)O` [Resiquimod] stands 92.3%; under `Cn1sc(=O)n(Cc2ccccc2)c1=O`, 0.35%. As for `O=C(CCCCCN1C(=O)c2cccc3cccc(c23)C1=O)NO` [Scriptaid], the cell viability came to 11.4%. Take `O=C(O)CNC(=O)c1ccccc1` [Hippuric acid]: the cell viability was 106%. Same read-out and setting: as for `Cn1cc(-c2ccc3nnc(Sc4ccc5ncccc5c4)n3n2)cn1`, the figure is 96.6%.

Turning to `CS(=O)(=O)c1ccc(-c2cnc(NCc3ccco3)n3cnnc23)cc1`, the cell viability worked out at 97.2%. Same read-out and setting: under `Nc1ccc(Oc2ccc(-c3ccc(Oc4ccc(N)cc4)cc3)cc2)cc1` [4,4prime-Bis(4-aminophenoxy)biphenyl] stands 110%. Still for that read-out and setting: under `CCCCCOC(=O)Nc1nc(=O)n([C@@H]2O[C@H](C)[C@@H](O)[C@H]2O)cc1F` [Capecitabine (Xeloda)] stands 104%.

With `C=CC(=O)Nc1cc(Nc2nccc(-n3cc(CN(C)C)c(-c4ccccc4)n3)n2)c(OC)cc1N1CCOCC1`, the cell viability was 84.8%.
